An excerpt weighted towards active compounds, which were near 9.3% of everything screened.
FLuc counter = inhibits or activates purified firefly luciferase, miR-21 counter-screen; purified FLuc, Km substrates, luminescence inhibition; hit rate 6.9% among 360,000; Potency, µM (top dose mostly 57.5 µM), inactives show at the top dose activity change, negative = inhibition, hits mostly inhibitors; AID 588342; P08659;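 also: plate controls were vehicle for no effect and reference inhibitor for full effect; nearly all actives have a fitted effect of over 55% in size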
Target sequence (P08659 whole entry, looked up): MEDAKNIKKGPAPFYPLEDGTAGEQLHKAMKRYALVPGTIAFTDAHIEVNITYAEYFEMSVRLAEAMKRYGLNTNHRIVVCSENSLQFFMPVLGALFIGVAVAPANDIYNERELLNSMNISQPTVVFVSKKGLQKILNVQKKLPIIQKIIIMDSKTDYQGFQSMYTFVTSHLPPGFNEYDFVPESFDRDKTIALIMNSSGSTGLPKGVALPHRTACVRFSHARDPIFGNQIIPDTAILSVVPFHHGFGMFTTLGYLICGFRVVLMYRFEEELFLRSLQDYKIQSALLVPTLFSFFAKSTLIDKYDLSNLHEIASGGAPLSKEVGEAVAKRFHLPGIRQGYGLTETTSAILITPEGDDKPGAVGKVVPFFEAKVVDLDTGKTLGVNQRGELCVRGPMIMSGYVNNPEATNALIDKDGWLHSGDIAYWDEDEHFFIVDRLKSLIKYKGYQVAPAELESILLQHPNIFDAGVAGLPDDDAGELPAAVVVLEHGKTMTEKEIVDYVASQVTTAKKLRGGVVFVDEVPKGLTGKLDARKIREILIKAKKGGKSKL
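Biochemical qHTS of compounds, final roughly 60 µM downward over six points, against 10 nM purified firefly luciferase using Km concentrations of substrates (10 uM D-luciferin, 10 uM ATP) in Tris acetate pH 7.5 buffer; luminescence output.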
ELG1 genotox = genotoxicity induction in ELG1-luciferase HEK293T cells; HEK293T ELG1-luciferase reporter, luminescence, 16 h; Potency, µM (doses to about 46 µM), for inactives: at the top dose activity change, positive = activation, usual class: activators; hit rate 1.3% among 330,000; also: % of control where 0% means no effect; nearly all actives have a fitted effect of over 60% in size
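Reporter readout depends on ELG1 protein level, which increases with genetic stress. After 16 hr compound exposure at 37 °C, luciferase activity was quantified using ONE-Glo.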
SMN2 splice up = SMN2 splice variant enhancement | HEK293 SMN2-luciferase splicing reporter, luminescence, 30-36 h | Potency, µM (titrated, usually from 46.1 µM), without a hit: at the highest dose activity change, positive = activation, most hits filed as activators | hit rate 2.8% among 210,000; also: % of control where 0% means no effect; nearly all actives have a fitted effect of over 55% in size
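HEK293 cells carry an SMN2 […]–luciferase reporter in which exon 7 inclusion puts luciferase in frame. Cells were plated 10-12 h before compound addition, then incubated 30-36 h at 37C. ONE-Glo luminescence was read; sodium butyrate at 4.5 mM final served as control.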
ELG1 repair inh = blocks ELG1-dependent DNA repair in HEK293T cells; Potency, µM (titrated, usually from 46.1 µM), inactives show at the top dose activity change, negative = inhibition, actives largely listed as inhibitors; hit rate 2.3% among 330,000; HEK293T ELG1-luciferase reporter, luminescence, 16 h; DNA damage induced by 5-fluorouridine; AID 504467; also: % is scaled to controls: 0 for no effect and ±100 for the full control effect; nearly all actives have a fitted effect of over 55% in size
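DMSO vehicle served as the neutral condition. Each well held 2,000 cells given 5-fluorouridine plus compound; after 16 hr at 37 °C/5% CO2, ONE-Glo was added and luciferase measured 30 min later.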
Rab9 promoter act = Rab9 promoter activation. Huh7 Rab9 promoter-luciferase reporter, luminescence, 24 h. Potency, µM (series often up to 9.22 µM), for inactives: at the top dose activation, negative = inhibition, actives largely listed as activators. hit rate 2.8% among 320,000; also: % of control where 0% means no effect; nearly all actives have a fitted effect of over 60% in size
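Huh7 cells stably carrying a Rab9 promoter-luciferase reporter, 1500 cells per well in OP-MEM I with 10% FBS, treated with compound 24 hours at 37C. Luciferase activity read by luminescence after 10 minutes with Amplite reagent.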
NPC1 prom act = NPC1 promoter activation; Huh7 NPC1 promoter luciferase reporter, 24 h; Potency, µM (series often up to 9.22 µM), for the others: top-dose activation, most hits filed as activators; hit rate 2.4% among 320,000; AID 485313; also: % of control where 0% means no effect; nearly all actives have a fitted effect of over 60% in size
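Luciferase expression driven by the NPC1 promoter was measured in stably transfected Huh7 cells after a 24 h compound incubation, using a luciferase reagent and a luminescence read.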
An asterisk follows results filed as active; ? = inconclusive; . = no result shown; [ ] = dose if it differs, or a comment. Calls follow the shape of the dose curve; as a rule, active = well fitted curve in the direction sought with a large enough effect; inconclusive = small, poorly fitted or top-dose-only effect, or another doubt; inactive = no such curve, though single readings can be large; an effect the other way counts as inactive or inconclusive. Potency is read from the fitted curve at half-maximal effect.

SMILES	FLuc counter	ELG1 genotox	SMN2 splice up	ELG1 repair inh	Rab9 promoter act	NPC1 prom act
Cc1ccc2nc(NC(=O)CSc3nc4ccccc4o3)sc2c1	-15%	?	-11%	?	12%	4%
Cc1cc(NC(=O)CSc2nc3c(C)ccc(C)c3cc2C#N)no1	0%	17%	.	0%	0%	-16%
Cc1ccc(S(=O)(=O)N2CCC(=O)N(CCOCc3cccc(C)c3)CC2)cc1	5%	2%	-17%	-7%	-6%	-1%
Cc1ccc(C)n1-c1ccc(-n2cnnn2)cc1	-1%	7%	-3%	21%	3%	-5%
Nc1nnc(SCC(=O)Nc2ccc(S(=O)(=O)N3CCOCC3)cc2)s1	4%	-3%	14%	2%	-5%	-5%
CS(=O)(=O)Nc1ccc(Cc2ccc(NS(C)(=O)=O)cc2)cc1	3%	1%	-43%	-4%	-9%	-3%
COc1ccc(C(=O)CC(Nc2ccc([N+](=O)[O-])cc2)c2ccc(Cl)cc2)cc1 (stereo unspecified)	?	-29%	6%	16µM*	-4%	1%
COc1cc(C=O)ccc1OCCSc1ccc(C)cc1	?	16µM*	14%	?	8%	12%
Cc1nc(-c2ccccc2)cc(N2CCCC2)n1	-10%	12%	24%	20%	-1%	8%
Cc1ccc(Nc2nc(Nc3ccc(C)c(C)c3)nc(N3CCOCC3)n2)cc1C	-2%	.	3%	.	.	.
C=CCN1C(=O)/C(=C/c2ccsc2)SC1=S	7%	1%	-67%	-7%	2%	-2%
CN1CCC[C@H]1CCNC(=O)c1c(-c2ccsc2)sc2ccccc12	.	0%	.	0%	.	.
C[C@@H](C(=O)Nc1ccc2c(c1)OCCO2)n1nnc2ccccc2c1=O	8.5µM*	?	.	?	3.5µM*	3.5µM*
O=C(Nc1ccccc1)OCCCc1ccccc1	19µM*	-27%	?	?	?	?
Cc1ccc(C(=O)N/N=c2\sc3ccccc3n2C)cc1	21µM*	0%	9%	?	13%	20%
CCCC(=O)c1ccc(N2CCC(C)CC2)c(F)c1	9.5µM*	?	?	?	25%	2%
COc1ccc(CNc2nc3c(c(=O)n(Cc4ccc(F)cc4)c(=O)n3C)n2C)cc1	10%	-17%	1%	18µM*	-7%	-4%
Cc1ccc(C(=O)N(C)Cc2ccc(N3CCOCC3)cc2)cc1S(=O)(=O)NCc1ccccc1	2%	-6%	.	21µM*	0%	-3%
Cc1ccc(Nc2nc(N)nc(CSCCO)n2)cc1	24µM*	?	?	?	2µM*	?
COc1ccc(NC(=O)c2ccc(=O)[nH]c2)cc1S(=O)(=O)N1CCCCC1	-1%	3%	3%	16%	2%	-1%
N#Cc1c(N)nc(-c2ccccc2)nc1-c1ccccc1	0%	12%	-6%	14%	-11%	11%
O=C(CSC1=NCCS1)Nc1nc2c(s1)CCCC2	17µM*	8%	30%	?	?	?
COc1cccc(-c2nc(-c3cccs3)no2)c1	0.27µM*	?	.	?	2.5µM*	2.8µM*
Cc1ccccc1NS(=O)(=O)c1ccc(C(=O)N2CCCC2)cc1	0%	2%	.	8%	6%	0%
c1ccc(Nc2ccccc2)cc1	5%	1%	-9%	2%	-6%	-5%
SMILES	FLuc counter	ELG1 genotox	SMN2 splice up	ELG1 repair inh	Rab9 promoter act	NPC1 prom act
COc1ccc(NC(=O)C2CCC(CNc3c(N4CCOCC4)c(=O)c3=O)CC2)cc1Cl (stereo unspecified)	3%	0%	.	?	-8%	3%
Cc1ccc(C(C)C)c(OCc2ccc(C(=O)N/N=C/c3ccc(C(=O)O)cc3)cc2)c1	?	5%	.	?	0%	21%
Cc1ccc(C(=O)N/N=C/c2c[nH]c3ccccc23)o1	24µM*	?	.	?	26%	18%
Cc1c(C(=O)NCc2ccco2)sc2nc(-c3ccccc3)cn12	17µM*	?	11%	?	?	?
O=C(NCc1ccco1)C(c1ccncc1)N(C(=O)Cc1cccs1)c1ccccc1 (stereo unspecified)	1%	-2%	0%	4%	0%	-1%
CCOc1ccc2nc(N3CCC(C(=O)Nc4nnc(CC)s4)CC3)sc2c1	?	12µM*	2.2µM*	?	4µM*	1.1µM*
O=C(NCc1cccc(F)c1)c1cccc(NC(=O)c2nsc3ccccc23)c1	8.5µM*	.	.	.	.	.
CCOCCn1c(N2CCN(c3ccc(OC)cc3)CC2)nc2c1c(=O)n(C)c(=O)n2C	0%	0%	-8%	?	-1%	1%
COc1ccc(-c2csc(NC(=O)C3CCN(C(=O)c4ccc(F)cc4)CC3)n2)cc1OC	-5%	-11%	.	15µM*	-20%	-11%
O=C(c1cc(-c2cccs2)on1)N1CCN(c2ccc(F)cc2)CC1	24µM*	-7%	-53%	-14%	1%	3%
Cc1ccc(-c2nnc(SCC(=O)CC(=O)Nc3ccccc3)n2C)cc1	-16%	-1%	7%	-1%	0%	1%
CCCCn1c(=O)n(CC(O)c2ccccc2)c(=O)c2c1ncn2C1CCCC1 (stereo unspecified)	8%	-6%	18%	?	-5%	0%
COc1ccccc1C(CNc1ccc(S(=O)(=O)N2CCCC2)cc1[N+](=O)[O-])N(C)C (stereo unspecified)	-1%	-14%	.	12µM*	11%	2%
Nc1cc(-c2ccc(Cl)cc2)nn1S(=O)(=O)c1ccc(Cl)cc1	-1%	7%	-26%	1%	1%	-4%
c1ccc2c(-c3cn4ccccc4n3)c[nH]c2c1	12µM*	14%	14µM*	?	3.5µM*	?
N/C(=N\OC(=O)Cc1ccc(-c2ccccc2)cc1)c1cccc([N+](=O)[O-])c1	-6%	-4%	-9%	1%	1%	-6%
CC1(C)CC(=O)C=C(NNC(=O)c2ccccc2O)C1	0.85µM*	17%	18µM*	?	3.2µM*	?

Screening results: PubChem, National Center for Advancing Translational Sciences (NCATS)
